Measurements as given in PubChem BioAssay (NCATS).
Records with an inconclusive call do not appear. Activity calls are given as the source filed them. Calls follow the shape of the dose curve; as a rule, active = well fitted inhibition curve with a large enough effect; inconclusive = small, poorly fitted or top-dose-only effect; inactive = flat fitted curve, though single readings scatter.

Tested on: KB-3-1
Test: Cytotoxic Profiling of Annotated Libraries Using Quantitative High-Throughput Screening (AID 1296008); also: nearly all actives have a fitted effect of over 60% in size
Conditions: Five cell lines viability, CellTiter-Glo ATP luminescence, 48-72 h; max response: stronger effect = lower value
Summary of the method: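 Cytotoxicity was measured as CellTiter-Glo ATP luminescence, read after 10 min at room temperature. Compound treatment of the cells lasted 48 or 72 hr at 37 degrees Celsius in a qHTS format.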
% is scaled to controls: 0 for no effect and ±100 for the full control effect; potency is read from the fitted curve at half-maximal effect.

SMILES | Potency | max response
CN(C)c1ccc2c(c1)OC(N)=C(C#N)C2c1cccc(C(F)(F)F)c1 (stereo not drawn) | 0.291 µM (active) | –
C=CC(=O)Nc1cccc(CN2C(=O)N(c3c(Cl)c(OC)cc(OC)c3Cl)Cc3cnc(NCCCCN(CC)CC)nc32)c1 | 18.4 µM (active) | –
CC1(C)CC[C@]23CO[C@@]4(CCC5[C@@]6(C)CC[C@H](O[C@@H]7OC[C@H](O[C@@H]8O[C@H](CO)[C@@H](O)[C@H](O)[C@H]8O)[C@H](O)[C@H]7O[C@@H]7O[C@H](CO)[C@@H](O[C@@H]8O[C@H](CO)[C@@H](O)[C@H](O)[C@H]8O)[C@H](O)[C@H]7O)[C@@](C)(CO)C6CC[C@@]5(C)[C@]4(C)C[C@H]2OC2OCC(O)C(O)C2O)C3C1 (stereo partly drawn) | – | -11.5% (inactive)
